# Results published in PubChem BioAssay (NCATS).
# Records with an inconclusive call do not appear. Where a call stands in place of a potency, no number is given. Unmarked numbers belong to inactive results. Calls of active or inactive are those of the source. Unless noted, calls come from the whole dose curve; as a rule, active = well fitted curve in the direction sought with a large enough effect; inconclusive = small, poorly fitted or top-dose-only effect, or another doubt; inactive = no such curve, though single readings can be large; an effect the other way counts as inactive or inconclusive.
# Tests used:
# [1] = molecular target: Aldehyde dehydrogenase, mitochondrial (Homo sapiens) (UniProt P05091); assay: qHTS for Inhibitors of the Aldehyde Dehydrogenase Family (ALDH2) Validation screens (AID 2061302; active = well fitted inhibition curve with a large enough effect; title and protocol of this record describe different tests)
# [2] = molecular target: Retinaldehyde dehydrogenase 3 (Homo sapiens) (UniProt P47895); assay: qHTS for Inhibitors of the Aldehyde Dehydrogenase Family (ALDH1A3) Validation screen (AID 2061312); note: nearly all actives have a fitted effect of over 45% in size
# [3] = molecular target: Aldehyde dehydrogenase, mitochondrial (Homo sapiens) (UniProt P05091); assay: qHTS for Inhibitors of the Aldehyde Dehydrogenase Family (ALDH2) Primary screen (AID 2061308); note: nearly all actives have a fitted effect of over 55% in size
# [4] = molecular target: Retinaldehyde dehydrogenase 3 (Homo sapiens) (UniProt P47895); assay: qHTS for Inhibitors of the Aldehyde Dehydrogenase Family (ALDH1A3) Primary screen (AID 2061315)
# [5] = BET inhibitor-based combinations targeting novel dependencies in MECOM-rearranged (r) AML: SET-2 cell line (AID 2202231); details: SET-2 AML cells viability, CellTiter-Glo luminescence, 48 h; viability: hits give low values, series mostly up to about 46 µM; note: nearly all actives have a fitted effect of over 35% in size
# Outline: (§1)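 Luminescent ATP readout (CellTiter-Glo) after 48 hr drug exposure gives viability. Curves span 11 concentrations and are normalized to DMSO and empty wells. Activity is reported as area under the curve and its Z-transform within each cell line.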
# [6] = BET inhibitor-based combinations targeting novel dependencies in MECOM-rearranged (r) AML: OCI-AML3 cell line (AID 2202232); details: Potency: OCI-AML3 viability; note: series mostly up to about 46 µM; nearly all actives have a fitted effect of over 35% in size
# Outline: as §1
# [7] = BET inhibitor-based combinations targeting novel dependencies in MECOM-rearranged (r) AML: AML-194 cell line (AID 2202237; note: nearly all actives have a fitted effect of over 40% in size)
# Outline: as §1
structure (smiles),measurement,setting,value
CC(C)NCC(O)COc1cccc2ccccc12 (stereo not drawn),Potency,[1],inactive
same,Potency,[2],inactive
CNCCC(Oc1ccc(C(F)(F)F)cc1)c1ccccc1 (stereo not drawn),Potency,[1],inactive
same,Potency,[2],inactive
C=C[C@@H]1CN2CC[C@@H]1C[C@H]2[C@H](O)c1ccnc2ccc(OC)cc12,Potency,[1],inactive
same,Potency,[2],inactive
CC(C)(C)c1ccc(C(O)CCCN2CCC(C(O)(c3ccccc3)c3ccccc3)CC2)cc1 (stereo not drawn),Potency,[1],inactive
same,Potency,[2],inactive
N=C(N)c1ccc(OCCCCCOc2ccc(C(=N)N)cc2)cc1 (tested in a mixture with another compound),Potency,[1],inactive
same,Potency,[2],inactive
O=C1NC(=O)C(c2ccccc2)(c2ccccc2)N1,Potency,[1],inactive
same,Potency,[2],inactive
CC[N+](CC)(CC)CC,Potency,[1],inactive
same,Potency,[2],inactive
COc1ccc(C(=O)/C(Cc2cc(OC)c(OC)c(OC)c2)=C(\C(=O)O)c2ccc3c(c2)OCO3)cc1,Potency,[1],inactive
same,Potency,[2],inactive
Cc1nc2c([nH]1)c(=O)n(C)c(=O)n2Cc1ccco1,Potency,[1],inactive
same,Potency,[2],inactive
CC(C)NCC(O)c1cc(O)cc(O)c1 (stereo not drawn),Potency,[1],inactive
same,Potency,[2],inactive
O=C1CC2(CCCC2)CC(=O)N1CCCCN1CCN(c2ncccn2)CC1,Potency,[1],inactive
same,Potency,[2],inactive
CC(C)c1cccc(C(C)C)c1N1C(=O)c2ccc(O)cc2C1=O,Potency,[1],inactive
same,Potency,[2],inactive
CC(=O)O[C@]1(C(C)=O)CC[C@H]2[C@@H]3C=C(Cl)C4=CC(=O)[C@@H]5C[C@@H]5[C@]4(C)[C@H]3CC[C@@]21C,Potency,[1],inactive
same,Potency,[3],inactive
same,Potency,[2],inactive
same,Potency,[4],inactive
same,viability,[5],80.8%
same,Potency,[6],inactive
same,Potency,[7],inactive
COc1cc(OC)c(/C=C2/C(=O)Nc3ccccc32)c(OC)c1,Potency,[1],inactive
same,Potency,[2],inactive
